Measured values taken from PubChem BioAssay (NCATS).
Records with an inconclusive call do not appear. Calls of active or inactive are those of the source. Calls come from the whole dose curve; as a rule, active = well fitted curve in the direction sought with a large enough effect; inconclusive = small, poorly fitted or top-dose-only effect, or another doubt; inactive = no such curve, though single readings can be large; an effect the other way counts as inactive or inconclusive.

Experiments:
[1] = test system: Zika virus NS2B-NS3 protease (linked construct); assay: Primary screen NINDS Rhodamine qHTS for Zika virus inhibitors (AID 1347160); conditions: outcome: dose series up to 57.1 µM unless noted; note: nearly all actives have a fitted effect of over 55% in size
How it was run: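 Purified NS2B-NS3 protease with the NS2B hydrophilic domain joined by a flexible linker (25 nM) in 10 mM Tris-HCl pH 8.0, 0.01% Tween 20, preincubated 15 min at RT with compound; Rhodamine110 peptide substrate 1.5 µM; fluorescence change over 15 min; 4-parameter Hill fit.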

[2] = qHTS to identify inhibitors of the type 1 interferon - major histocompatibility complex class I in skeletal muscle: primary screen against the NCATS Pharmaceutical Collection (AID 1347407);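 note: luminescence of HiBiT knocked into endogenous HLA-B as interferon-induced MHC class I level; % is set by controls: 0 for no effect and ±100 for the full control effect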
How it was run: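 Immortalized human myoblasts (C25cl48) with HiBiT knocked into endogenous HLA-B*08:01 were stimulated with 4.0 ng/ml IFN-beta and treated with compounds ([…] top 46 uM) for 24 hrs at 37 C. HiBiT lytic luminescence read.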

[3] = molecular target: Protein phosphatase 1D (Homo sapiens) (UniProt O15297); assay: RapidFire Mass Spectrometry qHTS Assay for Modulators of WT P53-Induced Phosphatase 1 (WIP1) (AID 1347424);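 note: amount of dephosphorylated VEPPL-S-QETFS peptide product formed by WIP1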; note: potency is the fitted concentration of half-maximal effect;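 for activity change, negative = inhibition: series mostly up to about 63 µM; plate controls were DMSO wells for no effect and GSK830371 inhibitor control at 10 µM for full effect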
How it was run: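 10 nM WIP1 preincubated with compounds 1 hr at room temperature in pH 7.5 Tris buffer with 30 mM MgCl2, 1 mM TCEP; 2 uM VEPPL-pS-QETFS phosphopeptide for 5 min, formic acid quench; dephosphorylated product quantified by RapidFire MS against labelled standard.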

[4] = molecular target: Protein phosphatase 1D (Homo sapiens) (UniProt O15297); assay: Rhodamine-PBP qHTS Assay for Modulators of WT P53-Induced Phosphatase 1 (WIP1) (AID 1347425); note: % of control where 0% means no effect
How it was run: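 WIP1 (5 nM final) was preincubated with compound for 1 hour at room temperature. It then dephosphorylated 10 uM VEPPL-pS-QETFS peptide in Tris-HCl pH 7.5 with 30 mM MgCl2. Released Pi was detected by 10 uM Rh-PBP fluorescence (ex 525/em 598 nm) read at 1-min intervals for 11 min, as delta f1 - f0.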

[5] = molecular target: Calcium and integrin-binding protein 1 (Homo sapiens) (UniProt Q99828); assay: Primary qHTS for Identification of Calcium Integrin Binding Protein 1 (CIB1) Competitor (AID 1508620);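 note: GST tagged CIB1 binding a fluorescein labelled alphaIIb integrin peptide tracer; top concentration of the series differs between compounds; % is set by controls: 0 for no effect and ±100 for the full control effect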
How it was run: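 Fluorescence polarization competition: GST-tagged CIB1 (1 uM final) preincubated with compound 15 min at room temperature, then FITC-labelled alphaIIb peptide (100 nM final) added. After 15 min at room temperature, polarization read at Ex 480/Em 540.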

[6] = Primary qHTS for inhibitors of La Crosse Virus (LACV) - induced cell death in SH-SY5Y cells (AID 1508616);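 note: top concentration of the series differs between compounds; 0% = infected DMSO wells and 100% = uninfected DMSO wells; higher means more rescue of cells from virus-induced death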
How it was run: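 SH-SY5Y cells (6000/well) plated 24 h, then given compounds by pin transfer and LACV at 0.01 MOI for 6 days at 37C. Viability measured by ATPLite luminescence, normalized to infected DMSO and uninfected DMSO.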

[7] = Confirmatory screen NINDS Rhodamine qHTS for Zika virus inhibitors (AID 1347161); note: nearly all actives have a fitted effect of over 60% in size; note: potency is the fitted concentration of half-maximal effect;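 for activity change, negative = inhibition: purified Zika NS2B-NS3 protease with linked NS2B cofactor domain and Rhodamine110 peptide substrate; series mostly up to about 110 µM; plate controls were no-inhibitor control for no effect and no-enzyme control for full effect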
How it was run: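 Percent inhibition, normalized to uninhibited and enzyme-free controls, is fitted to a 4-parameter Hill equation. Fluorescence change comes from a 15-min cleavage of 1.5 microM bis-peptide Rhodamine110 substrate by 25 nM linked NS2B-NS3 at room temperature.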

[8] = test system: Zika virus NS2B-NS3 protease (linked); assay: 384 well plate NINDS AMC confirmatory qHTS for Zika virus inhibitors (AID 1347163);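 note: fluorescence of AMC released from Ac-VKTGKR-AMC peptide cleaved by the protease; top concentration of the series differs between compounds; 0% = no-inhibitor control and -100% = no-enzyme control; nearly all actives have a fitted effect of over 50% in size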
How it was run: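 Linked NS2B-NS3 protease (final 5 nM, 30 nM or 60 nM) was preincubated with compounds (final up to 1 mM) for ~15 minutes. Ac-VKTGKR-AMC substrate (final 30 microM) then reacted for 25 minutes at room temperature in the dark. Fluorescence (ex 355/em 460 nm) was normalized to no-enzyme and no-inhibitor controls.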

[9] = test system: Zika virus NS2B-NS3 protease (linked construct); assay: 384 well plate NINDS Rhodamine confirmatory qHTS for Zika virus inhibitors (AID 1347164); conditions: rhodamine-110 peptide substrate fluorescence;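 note: fluorescence from protease cleavage of Ac-LKRR-rhodamine 110 substrate; potency is the fitted concentration of half-maximal effect; nearly all actives have a fitted effect of over 65% in size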
How it was run: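 Linked NS2B-NS3 protease (final 5, 30 or 60 nM) preincubated ~15 minutes with compounds, then 10 microM Ac-LKRR-Rhodamine 110 added. Fluorescence (485/538 nm) read after 25 minutes at room temperature, normalized to no-enzyme and no-inhibitor controls.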

[10] = Vero cells viability qHTS for Zika virus inhibitors (AID 1347167); note: % is set by controls: 0 for no effect and ±100 for the full control effect
How it was run: (§1)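 Cells seeded at 2.5 x 10^5 cells/mL in DMEM with 4% FBS and attached overnight at 37 degrees C, then exposed to compound for 24 to 48 hours. Viability read as ATP content by CellTiter Glo luminescence.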

[11] = HepG2 cells viability qHTS for Zika virus inhibitors (AID 1347168); note: % is set by controls: 0 for no effect and ±100 for the full control effect
How it was run: as §1

[12] = qHTS to identify inhibitors of the type 1 interferon - major histocompatibility complex class I in skeletal muscle: primary screen against the NCATS Mechanism Interrogation Plate v5.0 (MIPE) Libary (AID 1347411);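 note: plate controls were vehicle for no effect and reference inhibitor for full effect; nearly all actives have a fitted effect of over 65% in size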
How it was run: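 Immortalized human myoblasts (C25cl48) with HiBit knocked into endogenous HLA-B*08:01 were stimulated with 4 ng/ml IFN-beta and given compounds in 11-point 1:3 titration from 46 uM. After 24 h at 37 C, lytic HiBiT luminescence was read.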

[13] = molecular target: Calcium and integrin-binding protein 1 (Homo sapiens) (UniProt Q99828); assay: Confirmatory qHTS for Identification of Calcium Integrin Binding Protein 1 (CIB1) Competitor (AID 1508617); note: % is set by controls: 0 for no effect and ±100 for the full control effect; nearly all actives have a fitted effect of over 65% in size
How it was run: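 FP competition: CIB1-GST (1 uM final) in 5 mM HEPES pH 7.4, 125 mM NaCl, 5 mM CaCl2, 0.01% Tween20 preincubated 15 min RT with compounds (up to 114 uM), then FITC-alphaIIb peptide (100 nM), 15 min RT; Ex 480/Em 540.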

[14] = Tertiary RLuc qRT-PCR qHTS assay for Zika virus inhibitors (AID 1347169); note: top concentration of the series differs between compounds; % is set by controls: 0 for no effect and ±100 for the full control effect; nearly all actives have a fitted effect of over 55% in size
How it was run: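 Vero cells (1,000/well) infected with recombinant ZIKV-RLuc (Cambodian) at MOI 1-2 after compound addition, 48-72 hrs at 37 degrees C. Live-cell Renilla luciferase substrate added; luminescence read after 1-1.5 hrs.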

[15] = molecular target: Lysine-specific demethylase 5B (Homo sapiens) (UniProt Q9UGL1); assay: Optimization screen for KDM5B Histone Demethylases FDH coupled qHTS against the LOPAC library (AID 1347166); note: 0% is about no effect
How it was run: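 KDM5BDeltaAP (200nM final) preincubated 10 min with compound, then 12.5uM H3K4Me3, 25uM a-ketoglutarate, ascorbate, Fe(II), NAD+ and FDH added; 50mM HEPES pH 7.5, 0.01% Tween-20. NADH fluorescence (340/450 nm) change over 30 min, room temperature.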

[16] = qHTS to identify inhibitors of the type 1 interferon - major histocompatibility complex class I in skeletal muscle: primary screen against the NCATS LOPAC collection (AID 1347405)
How it was run: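 CRISPR-engineered immortalized human myoblasts (C25cl48) with HiBiT fused to endogenous HLA-B*08:01, stimulated with 4 ng/ml IFN-beta. LOPAC compounds tested as a 7-point 1:4.3 titration (top 46 uM final), 24 h at 37 C; lytic HiBiT luminescence read.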

[17] = qHTS for inhibitors of adenylyl cyclases using a fission yeast platform: a pilot screen against the NCATS LOPAC library (AID 1347410);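 note: plate controls were DMSO vehicle for no effect and DPI positive control for full effect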
How it was run: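 S. pombe CHP2027 (AC9-GNAS-PDE4D2) carrying PKA-repressed fbp1-GFP, incubated 18 h at 30C in EMM with LOPAC compounds at up to 57 uM. GFP gain-of-signal read by laser scanning cytometry; DMSO negative control.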

[18] = Validation qHTS assay for inhibitors of Activation Induced Cytidine Deaminase (AID): UDG Counterscreen signal (AID 1347427); note: 0% is about no effect
How it was run: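 Counterscreen read of UDG activity (2 U/mL, 4/3x) in the FRET deamination format with AID (1 uM, 4/3x), DJC20/DJC23 substrates (250 nM, 4x), 4 h at room temperature. NaOH stop, fluorescence at 560 ex/665 em.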

[19] = molecular target: Single-stranded DNA cytosine deaminase (Homo sapiens) (UniProt Q9GZX7); assay: Validation qHTS assay for inhibitors of Activation Induced Cytidine Deaminase (AID): AID signal (AID 1347429); note: % is set by controls: 0 for no effect and ±100 for the full control effect
How it was run: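 FRET deamination assay: 1 uM AID (4/3x stock) with UDG, compound up to 114 uM, then 250 nM DJC20/DJC23 substrate (4x stock) for 4 hr at room temperature. NaOH added, 30 min; fluorescence read 540/590 nm.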

[20] = molecular target: Calcium and integrin-binding protein 1 (Homo sapiens) (UniProt Q99828); assay: Validation qHTS for Identification of Calcium Integrin Binding protein 1 (CIB1) Competitor (AID 1508618); note: % is set by controls: 0 for no effect and ±100 for the full control effect
How it was run: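 Fluorescence polarization with 1 uM CIB1-GST and 100 nM FITC-alphaIIb peptide in HEPES pH 7.4, NaCl, 5 mM CaCl2, Tween20. Compounds at up to 114 uM final, preincubated with protein 15 min; read after 15 min more at RT.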

Sequence of Protein phosphatase 1D (Homo sapiens) (O15297 whole entry, looked up): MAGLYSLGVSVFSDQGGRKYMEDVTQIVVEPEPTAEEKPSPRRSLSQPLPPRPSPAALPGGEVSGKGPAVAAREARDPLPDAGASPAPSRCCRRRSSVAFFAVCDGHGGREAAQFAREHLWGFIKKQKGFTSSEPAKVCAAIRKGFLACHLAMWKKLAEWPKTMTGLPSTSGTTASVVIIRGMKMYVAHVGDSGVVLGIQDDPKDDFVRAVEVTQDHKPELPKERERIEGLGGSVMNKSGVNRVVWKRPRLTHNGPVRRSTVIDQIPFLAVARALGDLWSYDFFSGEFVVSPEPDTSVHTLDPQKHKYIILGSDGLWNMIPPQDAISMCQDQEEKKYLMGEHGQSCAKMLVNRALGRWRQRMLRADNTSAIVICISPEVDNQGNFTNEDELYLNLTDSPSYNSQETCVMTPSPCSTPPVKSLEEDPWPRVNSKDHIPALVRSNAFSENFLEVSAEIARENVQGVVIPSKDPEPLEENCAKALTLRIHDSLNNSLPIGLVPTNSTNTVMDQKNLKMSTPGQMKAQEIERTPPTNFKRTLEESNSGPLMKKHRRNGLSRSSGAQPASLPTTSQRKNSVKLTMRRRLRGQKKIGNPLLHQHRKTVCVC
Sequence of Calcium and integrin-binding protein 1 (Homo sapiens) (Q99828 whole entry, looked up): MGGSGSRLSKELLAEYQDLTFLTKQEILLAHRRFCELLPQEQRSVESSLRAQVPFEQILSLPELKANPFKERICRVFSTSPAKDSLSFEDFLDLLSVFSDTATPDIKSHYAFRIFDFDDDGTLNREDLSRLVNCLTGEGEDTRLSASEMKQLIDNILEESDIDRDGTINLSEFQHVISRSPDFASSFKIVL
Sequence of Single-stranded DNA cytosine deaminase (Homo sapiens) (Q9GZX7 whole entry, looked up): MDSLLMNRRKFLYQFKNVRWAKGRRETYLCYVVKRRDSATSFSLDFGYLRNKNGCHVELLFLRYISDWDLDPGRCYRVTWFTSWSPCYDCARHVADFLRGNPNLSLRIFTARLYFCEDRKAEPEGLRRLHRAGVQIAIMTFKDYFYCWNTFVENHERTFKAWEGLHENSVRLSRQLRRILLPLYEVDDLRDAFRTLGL
Sequence of Lysine-specific demethylase 5B (Homo sapiens) (Q9UGL1 whole entry, looked up): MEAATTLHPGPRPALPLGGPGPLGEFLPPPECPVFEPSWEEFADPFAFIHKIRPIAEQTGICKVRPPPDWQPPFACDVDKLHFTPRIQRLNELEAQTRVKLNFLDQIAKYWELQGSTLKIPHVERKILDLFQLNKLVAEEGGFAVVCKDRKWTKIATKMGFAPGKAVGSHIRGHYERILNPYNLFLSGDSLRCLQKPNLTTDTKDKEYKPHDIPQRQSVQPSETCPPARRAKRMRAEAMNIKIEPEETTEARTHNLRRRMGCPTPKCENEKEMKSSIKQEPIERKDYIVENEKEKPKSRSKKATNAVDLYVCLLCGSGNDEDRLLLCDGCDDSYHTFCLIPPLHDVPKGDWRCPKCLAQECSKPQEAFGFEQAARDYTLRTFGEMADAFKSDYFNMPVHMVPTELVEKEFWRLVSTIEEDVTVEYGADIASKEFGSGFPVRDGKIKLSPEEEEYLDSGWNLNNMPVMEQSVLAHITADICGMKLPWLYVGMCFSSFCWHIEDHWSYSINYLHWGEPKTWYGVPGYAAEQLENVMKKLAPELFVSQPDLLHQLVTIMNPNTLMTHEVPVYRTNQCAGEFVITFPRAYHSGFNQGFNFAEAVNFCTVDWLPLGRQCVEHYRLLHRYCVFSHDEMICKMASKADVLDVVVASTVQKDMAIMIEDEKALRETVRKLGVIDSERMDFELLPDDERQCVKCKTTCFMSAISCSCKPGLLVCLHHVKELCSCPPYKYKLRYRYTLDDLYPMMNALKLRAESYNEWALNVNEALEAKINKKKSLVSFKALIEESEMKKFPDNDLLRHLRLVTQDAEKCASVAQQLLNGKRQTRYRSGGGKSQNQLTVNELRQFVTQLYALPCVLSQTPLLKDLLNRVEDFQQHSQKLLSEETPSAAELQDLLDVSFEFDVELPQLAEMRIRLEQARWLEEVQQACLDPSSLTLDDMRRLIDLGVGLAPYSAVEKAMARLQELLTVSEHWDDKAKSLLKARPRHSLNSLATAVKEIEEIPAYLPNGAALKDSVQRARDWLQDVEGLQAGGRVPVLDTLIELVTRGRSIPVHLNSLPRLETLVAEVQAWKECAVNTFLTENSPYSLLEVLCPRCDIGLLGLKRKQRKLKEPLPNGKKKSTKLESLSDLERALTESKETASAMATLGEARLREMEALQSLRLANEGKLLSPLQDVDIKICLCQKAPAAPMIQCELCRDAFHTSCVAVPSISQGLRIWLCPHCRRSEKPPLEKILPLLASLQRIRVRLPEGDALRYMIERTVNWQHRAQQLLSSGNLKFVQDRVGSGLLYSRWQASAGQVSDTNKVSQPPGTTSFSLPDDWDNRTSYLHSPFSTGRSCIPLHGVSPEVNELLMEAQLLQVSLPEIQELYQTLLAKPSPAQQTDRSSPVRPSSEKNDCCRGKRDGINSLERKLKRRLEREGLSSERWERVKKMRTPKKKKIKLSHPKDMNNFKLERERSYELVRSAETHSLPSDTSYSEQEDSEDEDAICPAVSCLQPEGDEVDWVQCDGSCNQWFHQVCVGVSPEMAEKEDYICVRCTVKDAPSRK

CO[C@]1(NC(=O)CSC(F)F)C(=O)N2C(C(=O)O)=C(CSc3nnnn3CCO)CO[C@H]21
inactive: outcome [1] | Potency [2] | Potency [3] | outcome [4] | Potency [5]

CC(=O)[C@H]1CC[C@H]2[C@@H]3C=CC4=CC(=O)CC[C@@]4(C)[C@@H]3CC[C@]12C
inactive: outcome [1] | Potency [2] | outcome [4] | outcome [6] | Potency [5]

O=C(Nc1ccc(S(=O)(=O)N2CCOCC2)cc1)c1cc(Cl)ccc1NS(=O)(=O)c1ccc(Cl)s1
inactive: Potency [8] | outcome [10] | outcome [11] | Potency [2] | Potency [12] | outcome [6] | Potency [13]
active: Potency [7] 1.75 µM | Potency [9] 10 µM | Potency [3] 11.2 µM

CC(=O)OCC(=O)Nc1cc(C#N)cc(NC(=O)COC(C)=O)c1Cl
inactive: outcome [1] | Potency [2] | Potency [3] | outcome [4] | outcome [6] | Potency [5]

O=C1OC2(c3ccccc31)c1cc(I)c(O)c(I)c1Oc1c2cc(I)c(O)c1I
inactive: activity change, negative = inhibition [14] 6.31% [at 1.74 µM] | outcome [6] | Potency [5]
active: Potency [7] 17.8 µM

CCN(CC)CCNC(=O)c1ccc(NS(C)(=O)=O)cc1
inactive: outcome [15] | Potency [16] | outcome [17] | outcome [18] | outcome [19] | outcome [6] | outcome [20]

O=C1[C@@H]2[C@H]3CC[C@H](C3)[C@@H]2C(=O)N1CCCCN1CCN(c2ncccn2)CC1
inactive: outcome [1] | Potency [2] | Potency [3] | outcome [4] | outcome [6] | Potency [5]

C=CC[N+]1([C@H]2C[C@H]3[C@@H]4CC[C@H]5C[C@H](OC(C)=O)[C@@H](N6CCCCC6)C[C@]5(C)[C@H]4CC[C@]3(C)[C@H]2OC(=O)CC)CCCCC1
inactive: outcome [1] | Potency [2] | outcome [4] | outcome [6] | Potency [5]

Cc1nc(C2CCCCC2)c(-c2ccc(S(N)(=O)=O)c(F)c2)o1
inactive: outcome [10] | outcome [11] | Potency [3] | outcome [4] | outcome [6] | Potency [5]

CCN(CC)CCOc1ccc(/C(=C(\Cl)c2ccccc2)c2ccccc2)cc1
inactive: outcome [1] | outcome [4] | outcome [6] | Potency [5]

O=C1NC2CCCCN2C12CCN(CCCN1c3ccccc3CCc3ccc(Cl)cc31)CC2 (stereo not given)
inactive: outcome [1] | Potency [3] | outcome [4] | outcome [6] | Potency [5]

O=C(CCCCC(=O)Nc1c(I)cc(I)c(C(=O)O)c1I)Nc1c(I)cc(I)c(C(=O)O)c1I
inactive: Potency [7] | activity change, negative = inhibition [14] 2.99% [at 5.25 µM] | Potency [2] | Potency [3] | outcome [4] | Potency [5]

N[C@@H](Cc1cc(I)c(O)c(I)c1)C(=O)O
inactive: outcome [10] | outcome [11] | Potency [14] | Potency [2] | outcome [6]

CC1CC(=O)NN=C1c1ccc(NCC(C)(C)NCC(O)COc2cc(Cl)ccc2C#N)cc1 (stereo not given)
inactive: outcome [1] | Potency [2] | Potency [3] | outcome [4] | outcome [6] | Potency [5]
